Counter-ions that a name gives are not always drawn. Unmarked numbers belong to inactive results.
tested on: WPMY1-TP53BP1-CLTA; experiment: phenotypically active (imaging signature differs from DMSO and reproducible) at any of 0.3-9 uM (binary (1 = active, 0 = inactive)); higher = active; conditions: treatment time: 24 h
How it was run: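 After 24 h at 0.3, 1, 3 or 9 µM, with four wells per treatment, fifteen gene-edited A549, HepG2 and WPMY1 reporter lines carrying BFP, GFP and RFP/FusionRed were imaged live. Each well's live-cell features were expressed relative to solvent control wells. Deviation required ≥3 of 4 wells past the 95th percentile of control Euclidean distances, and reproducibility a median replicate Pearson correlation over the 95th percentile of non-replicates. Phenotypic activity rested on both.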

SMILES | phenotypically active
OCc1ccccc1O[C@@H]1O[C@H](CO)[C@@H](O)[C@H](O)[C@H]1O [Salicin] | 0
O=C(c1ccc(C(=O)N2CCC(N3CCCC3)CC2)c(Nc2ccccc2)c1)N1CCC(N2CCCC2)CC1 | 0
O=c1[nH]cc(F)c(=O)[nH]1 [5-Fluorouracil] | 1 (active)
CC[C@H](C)[C@H](NC(=O)OCc1ccccc1)C(=O)N[C@@H](CCC(=O)OC(C)(C)C)C(=O)N[C@@H](C)C(=O)N[C@H](C=O)CC(C)C | 1 (active)
CN1CCN(C2=Nc3cc(Cl)ccc3Nc3ccccc32)CC1 [clozapine] | 0
Cc1cc(C(C)(C)C)c(O)c(C)c1CC1=NCCN1 [oxymetazoline] | 0
CC1(C)NC(=O)N(c2ccc([N+](=O)[O-])c(C(F)(F)F)c2)C1=O [nilutamide] | 0
CCN1CCN(C(c2cccnc2)c2cc(Cl)c3cccnc3c2O)CC1 (stereo not given) | 1 (active)
CCOc1cc(N2CCC(O)CC2)ccc1Nc1ncc2c(n1)N(C)c1ccccc1C(=O)N2C | 1 (active)
Cc1c2oc3c(C)ccc(C(=O)NC4C(=O)NC(C(C)C)C(=O)N5CCCC5C(=O)N(C)CC(=O)N(C)C(C(C)C)C(=O)OC4C)c3nc-2c(C(=O)NC2C(=O)NC(C(C)C)C(=O)N3CCCC3C(=O)N(C)CC(=O)N(C)C(C(C)C)C(=O)OC2C)c(N)c1=O (stereo not given) [Actinomycin D] | 1 (active)
Nc1nc2ccc(OC(F)(F)F)cc2s1 [riluzole] | 0
NCCNS(=O)(=O)c1cccc2cnccc12 [H-9 dihydrochloride] | 0
N#Cc1c(NC(=O)c2cccc3ccccc23)sc2c1CCCC2 | 1 (active)
COc1ccc2c(Oc3ccc(NC(=O)c4c(C)n(CC(C)(C)O)n(-c5ccccc5)c4=O)nc3)ccnc2c1 | 0
C[C@@H](c1ncncc1F)[C@](O)(Cn1cncn1)c1ccc(F)cc1F [voriconazole] | 0
CN1C/C(=C/c2ccc(B(O)O)cc2)C(=O)/C(=C/c2ccc(B(O)O)cc2)C1 | 1 (active)
Nc1ccn([C@@H]2O[C@H](CO)[C@@H](O)C2(F)F)c(=O)n1 [gemcitabine] | 1 (active)
Oc1ccc(Nc2nc(-c3ccc(Cl)cc3)cs2)cc1 | 1 (active)
C/C(=C/C(=O)Nc1ccccc1C(=O)O)c1ccc2ccccc2c1 | 0
NCCC(O)(P(=O)(O)O)P(=O)(O)O [pamidronate] | 0

SMILES | phenotypically active
CCN1CCN(c2ccc(Nc3cc(N(C)C(=O)Nc4c(Cl)c(OC)cc(OC)c4Cl)ncn3)cc2)CC1 | 0
Cc1nc(NC(=O)N2CCC[C@H]2C(N)=O)sc1-c1ccnc(C(C)(C)C(F)(F)F)c1 [alpelisib] | 1 (active)
CCN(CC)CCCC(C)Nc1ccnc2cc(Cl)ccc12 (stereo not given) [chloroquine] | 1 (active)
C[C@H]1O[C@H](O[C@H]2[C@H](O)[C@@H](O)[C@@H](O[C@H]3[C@H](O)[C@@H](O)[C@H](O)O[C@@H]3CO)O[C@@H]2CO)[C@H](O)[C@@H](O)[C@@H]1N[C@H]1C=C(CO)[C@@H](O)[C@H](O)[C@H]1O [Acarbose] | 0
C/C(=C/c1ccc(C(=O)O)cc1)c1ccc2c(c1)C(C)(C)CCC2(C)C | 1 (active)
Cc1ccc(S(=O)(=O)/C=C/C#N)cc1 | 0
O=c1cc(-c2cccc3c2Sc2ccccc2S3)oc(N2CCOCC2)c1 | 1 (active)
CCCc1nc2c(C)cc(-c3nc4ccccc4n3C)cc2n1Cc1ccc(-c2ccccc2C(=O)O)cc1 [telmisartan] | 0
CC(C)CCN1c2nc(Nc3cc(F)c(O)c(F)c3)ncc2N(C)C(=O)C1C (stereo not given) | 1 (active)
COc1cc2nccc(Oc3ccc(NC(=O)NC4CC4)c(Cl)c3)c2cc1C(N)=O [lenvatinib] | 0
Nc1cc(C(F)(F)F)c(-c2cc(N3CCOCC3)nc(N3CCOCC3)n2)cn1 [buparlisib] | 1 (active)
Nc1ccn([C@@H]2O[C@H](CO)[C@@H](O)[C@H]2O)c(=O)n1 [Cytidine] | 0
OC(CCN1CCCCC1)(c1ccccc1)C1CCCCC1 (stereo not given) [trihexyphenidyl] | 0
COc1cc([C@@H]2c3cc4c(cc3[C@@H](O[C@@H]3O[C@@H]5CO[C@@H](C)O[C@H]5[C@H](O)[C@H]3O)[C@H]3COC(=O)[C@H]23)OCO4)cc(OC)c1O [etoposide] | 1 (active)
CCN1CCN(c2cc(-c3ccc(F)cc3)c3c(n2)CCCCCC3)CC1 [blonanserin] | 1 (active)
COc1cc2c(NC3CCN(C(C)C)CC3)nc(C3CCCCC3)nc2cc1OCCCN1CCCC1 | 1 (active)
COc1cc2ncn(-c3cc(OCc4ccccc4C(F)(F)F)c(C(N)=O)s3)c2cc1OC | 1 (active)
CCCCC1C(=O)N(c2ccccc2)N(c2ccc(O)cc2)C1=O (stereo not given) [oxyphenbutazone] | 0
Cc1ccccc1N1C(=O)c2cc(S(N)(=O)=O)c(Cl)cc2NC1C (stereo not given) [metolazone] | 0
Cc1nc(NC(=O)N2CCC[C@H]2C(N)=O)sc1-c1csc(C(C)(C)C)n1 | 1 (active)

From the supplement of paper PMC7411054
